Compounds without any hit were thinned out: in the full panel of roughly 83,000, 20% have a hit.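 Values shown are percent growth following 48 h exposure of cells in 96-well plates to a single concentration of compound; below 10 was considered active.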 Unmarked numbers belong to inactive results. Activity calls are given as the source filed them.
What follows are compounds tested on MDA-MB-231 breast (assay: NCI-60 one-dose screen, 48 h (100 = growth as untreated, 0 = no growth, -100 = all killed)). Settings: 10 µM unless noted.

Structure (SMILES) | growth
COC(=O)CNC(=O)c1ccc(NC(=O)c2[nH]c(C)c(Cl)c2Cl)c(O[C@H]2CCNC2)c1 | 105%
FC(F)(F)c1cccc(-c2nnn(Cc3cc(-c4cccc(Cl)c4)no3)n2)c1 | 117%
O=C(Nc1ncc(Cc2ccccc2)s1)c1ccc2c(c1)OCCO2 | 39.2%
CCOC(=O)c1ccc2c(c1)[n+](=O)c(C(C)=O)c(C(F)(F)F)n2[O-] | 22.2%
O=C(Nc1ccccc1C(F)(F)F)C1=NCCCCN1 | 102%
CCCCCC(C)(O)C(C(=O)O)c1ccccc1 (stereo unspecified) | 102%
Nc1ncnc2c1N=C(c1ccc([N+](=O)[O-])cc1)CC(c1ccc3c(c1)OCO3)N2 (stereo unspecified) | 75%
COc1cc2c(cc1OC)CC[N+](CCC[N+](C)(C)C)=C2 | 115%
O=C1Nc2ccccc2/C1=C/c1cccn1CCCCCCn1c2ccccc2c(=O)c2ccccc21 | 75.4%
CCCS(=O)(=O)Nc1cccc(Nc2ncnc3cc(NC(=O)CCl)ccc23)c1Cl | -72.5% (active)
Cc1ccc(C23CCC(=O)N2CCc2cncn23)cc1 (stereo unspecified) | 113%
Cc1ccc(-c2nn(CC(=O)N3CCOCC3)c(N)c2C#N)cc1 | 108%
COC(=O)[C@H](C)NC(=O)[C@@H]1CCCN1C(=O)CNC(=O)[C@H](C)N | 106%
O=C1c2c(c3c4cccnc4[nH]c3c3ccc4ccccc4c23)C(=O)N1O | 85.9%
C#CCOc1cccc(Nc2ncnc3c(NC(=O)CCl)cccc23)c1 | -25.6% (active)
COc1ccc(CNc2c3ccccc3nc3ccccc23)cc1OC | 19.4%
COc1ccc(-c2csc(NC(=O)CSc3nc(C)cc(=O)[nH]3)n2)cc1 | 91.7%
O=C(CNc1ncco1)Nc1ccc(S(=O)(=O)c2ccc(NC(=O)CNc3ncco3)cc2)cc1 | 14.6%
Cc1c2cnccc2c(C)c2c1c1cc(C(=O)O)ccc1n2C | 3.08% (active)
COc1ccc(-c2cn(Cc3ccc4c(Br)cc(Br)c(O)c4n3)nn2)cc1 | 93.9%
COC(=O)c1c(C(=O)OC)c2ccc3c4ncccc4ccc3n2c1C(=O)c1ccc(C)cc1 | 84.1%
O=[N+]([O-])c1ccc(N/N=C\c2cc(Cl)ccc2O)nc1 | 48.8%
COc1ccc(C(=O)/C=C/c2ccc(C)cc2)cc1S(N)(=O)=O | 58.9%
CN1CCN(CC(=O)N(C)c2ccc(N=C(c3ccccc3)c3c(O)[nH]c4ccc([N+](=O)[O-])cc34)cc2)CC1 | 63.5%
C=CC(=O)NCc1cccc(Nc2ncc(Br)c(NCCCNC(=O)C3CCC3)n2)c1 | -26% (active)
Nc1nc(N)c2c(n1)NC(c1cccc(Nc3ccnc4cc(C(F)(F)F)ccc34)c1)CC(c1ccc(Cl)cc1)=N2 (stereo unspecified) | 54.4%
C=C(C[n+]1ccccc1)[C@@H]1CC[C@]2(C(=O)OC)CC[C@]3(C)[C@H](CC[C@@H]4[C@@]5(C)CCC(=O)C(C)(C)[C@@H]5CC[C@]43C)[C@@H]12 | 85.9%

These compounds were tested on RXF 393 renal in the same assay as above. Settings: 10 µM unless noted.

Structure (SMILES) | growth
CO[C@H]1CC(c2ccc[nH]2)=N[C@]12O[C@@H](C)C[C@@H]1CCCCCCCc3ccc([nH]3)[C@H]12 | 52.7%
COc1ccc2c(O)cc3c(c2c1)[C@H](CCl)CN3C(=O)c1cc2cc(NC(=O)CCN3CCOCC3)ccc2[se]1 | -88.4% (active)
O=c1c(/C=C/c2c(O)ccc3ccccc23)nnc2sc(-c3cccc([N+](=O)[O-])c3)nn12 | 74.5%
CC1(C)CCC[C@]23C(=O)O[C@](O)(C(=O)C4=C[C@@](C)(/C=C/CCCc5ccc6ccc7cccc8ccc5c6c78)CC[C@@]42O)[C@@H]13 | -86.2% (active)
CCOC(=O)CC1C(CNC(=O)NC)OC(n2cnc3c(NC(=O)Nc4ccccc4)ncnc32)C1O[Si](C)(C)C(C)(C)C (stereo unspecified) | -45.2% (active)
COc1ccc(-c2ccc(-c3ccc(C(=N)N)nc3)s2)cc1 | 66.4%
COc1ccc(Cn2cc3c(c2)-c2oncc2CC3)cc1 | 75.8%
O=[N+]([O-])c1ccc(Oc2cccc3c(Oc4ccc([N+](=O)[O-])cc4[N+](=O)[O-])cccc23)c([N+](=O)[O-])c1 | 96.4%
CCCCCN(CCCCC)CC(O)c1c(Cl)ccc2ccccc12 (stereo unspecified) | 63.1%
Cn1cc(-c2csc(-c3cn(C)c4ccc(F)cc34)n2)c2cnccc21 | -85.5% (active)
CNC1=C([N+](=O)[O-])C(c2ccc(OC)cc2)C(C#N)=C(c2ccc[nH]2)O1 (stereo unspecified) | 113%
Cc1cc(C(=O)Nc2cc(Nc3ncccc3-c3ncnc4nc[nH]c34)ccc2F)cc(C(C)(C)C#N)c1 | 88.5%
COC(=O)CNC(=O)c1ccc(NC(=O)c2[nH]c(C)c(Cl)c2Cl)c(O[C@H]2CCNC2)c1 | 111%
FC(F)(F)c1cccc(-c2nnn(Cc3cc(-c4cccc(Cl)c4)no3)n2)c1 | 109%
O=C(Nc1ncc(Cc2ccccc2)s1)c1ccc2c(c1)OCCO2 | 10.2%
CCOC(=O)c1ccc2c(c1)[n+](=O)c(C(C)=O)c(C(F)(F)F)n2[O-] | 31.6%
O=C(Nc1ccccc1C(F)(F)F)C1=NCCCCN1 | 97%
CCCCCC(C)(O)C(C(=O)O)c1ccccc1 (stereo unspecified) | 110%
Nc1ncnc2c1N=C(c1ccc([N+](=O)[O-])cc1)CC(c1ccc3c(c1)OCO3)N2 (stereo unspecified) | 75.6%
COc1cc2c(cc1OC)CC[N+](CCC[N+](C)(C)C)=C2 | 113%

Structure (SMILES) | growth
O=C1Nc2ccccc2/C1=C/c1cccn1CCCCCCn1c2ccccc2c(=O)c2ccccc21 | 99.2%
CCCS(=O)(=O)Nc1cccc(Nc2ncnc3cc(NC(=O)CCl)ccc23)c1Cl | -87.3% (active)
Cc1ccc(C23CCC(=O)N2CCc2cncn23)cc1 (stereo unspecified) | 87%
Cc1ccc(-c2nn(CC(=O)N3CCOCC3)c(N)c2C#N)cc1 | 110%
COC(=O)[C@H](C)NC(=O)[C@@H]1CCCN1C(=O)CNC(=O)[C@H](C)N | 108%
O=C1c2c(c3c4cccnc4[nH]c3c3ccc4ccccc4c23)C(=O)N1O | 47.9%
C#CCOc1cccc(Nc2ncnc3c(NC(=O)CCl)cccc23)c1 | 56.2%
COc1ccc(CNc2c3ccccc3nc3ccccc23)cc1OC | 3.58% (active)
COc1ccc(-c2csc(NC(=O)CSc3nc(C)cc(=O)[nH]3)n2)cc1 | 128%
O=C(CNc1ncco1)Nc1ccc(S(=O)(=O)c2ccc(NC(=O)CNc3ncco3)cc2)cc1 | -38.6% (active)
Cc1c2cnccc2c(C)c2c1c1cc(C(=O)O)ccc1n2C | -72.1% (active)
COc1ccc(-c2cn(Cc3ccc4c(Br)cc(Br)c(O)c4n3)nn2)cc1 | 91.8%
COC(=O)c1c(C(=O)OC)c2ccc3c4ncccc4ccc3n2c1C(=O)c1ccc(C)cc1 | 106%
O=[N+]([O-])c1ccc(N/N=C\c2cc(Cl)ccc2O)nc1 | 50.2%
COc1ccc(C(=O)/C=C/c2ccc(C)cc2)cc1S(N)(=O)=O | 74.4%
CN1CCN(CC(=O)N(C)c2ccc(N=C(c3ccccc3)c3c(O)[nH]c4ccc([N+](=O)[O-])cc34)cc2)CC1 | 28.2%
C=CC(=O)NCc1cccc(Nc2ncc(Br)c(NCCCNC(=O)C3CCC3)n2)c1 | -74.6% (active)
Nc1nc(N)c2c(n1)NC(c1cccc(Nc3ccnc4cc(C(F)(F)F)ccc34)c1)CC(c1ccc(Cl)cc1)=N2 (stereo unspecified) | 37.6%
C=C(C[n+]1ccccc1)[C@@H]1CC[C@]2(C(=O)OC)CC[C@]3(C)[C@H](CC[C@@H]4[C@@]5(C)CCC(=O)C(C)(C)[C@@H]5CC[C@]43C)[C@@H]12 | 99%

Reference: PubChem BioAssay (NCI)
